For 1 sequence, binding signal results are on record in publication PMC7862700, “An all-to-all approach to the identification of sequence-specific readers for epigenetic DNA modifications on cytosine”.

What all share (experiment): DAPPL (digital affinity profiling via proximity ligation, sequencing); 10 mM Tris-HCl pH 7.5, 50 mM NaCl, 1 mM DTT, 4% glycerol, room temperature, 30 min; GST-TFs on glutathione beads, 16-mer random dsDNA library, 0.1% formaldehyde crosslink after washing; high values mean tight binding
The target of assay [1] is T1, FEV (Homo sapiens, UniProt Q99581 1-238).
T1 sequence: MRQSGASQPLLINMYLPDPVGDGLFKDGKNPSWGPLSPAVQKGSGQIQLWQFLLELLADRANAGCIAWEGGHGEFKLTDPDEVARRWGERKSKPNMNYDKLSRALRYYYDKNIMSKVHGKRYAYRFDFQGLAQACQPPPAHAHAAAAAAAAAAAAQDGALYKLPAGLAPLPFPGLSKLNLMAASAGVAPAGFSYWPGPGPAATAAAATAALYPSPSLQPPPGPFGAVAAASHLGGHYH
As to conditions: protein: recombinant; tags: N-terminal GST; dsDNA, one strand shown. The gist of the method: (§1)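 Binding signal is each hexamer's read frequency for a factor divided by its frequency in the tag-only sample. The factors were GST-fused human transcription factors from yeast, captured on glutathione beads, DNA-barcoded and pooled with that sample. Pools were incubated with 200 nmole of a random double-stranded 16-mer DNA library in Tris/NaCl/DTT/glycerol buffer at room temperature for 30 min, then washed, crosslinked with 0.1% formaldehyde, proximity-ligated with BsaI/T4 ligase (1 h, 37 °C), PCR-amplified and sequenced on an Illumina NextSeq500.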

Assay [2] addresses ETV5 (Homo sapiens, UniProt P41161 1-510). The following applies: protein: recombinant; tags: N-terminal GST; dsDNA, one strand shown. An outline of the steps:
as §1

In assay [3] the target is HSF1 (Homo sapiens, UniProt Q00613 1-529). As to conditions: protein: recombinant; tags: N-terminal GST; chain copies: 3; dsDNA, one strand shown. An outline of the steps: as §1
Assay [4] has as its target T2, SPIC (Homo sapiens, UniProt Q8N5J4 1-248).
T2 sequence: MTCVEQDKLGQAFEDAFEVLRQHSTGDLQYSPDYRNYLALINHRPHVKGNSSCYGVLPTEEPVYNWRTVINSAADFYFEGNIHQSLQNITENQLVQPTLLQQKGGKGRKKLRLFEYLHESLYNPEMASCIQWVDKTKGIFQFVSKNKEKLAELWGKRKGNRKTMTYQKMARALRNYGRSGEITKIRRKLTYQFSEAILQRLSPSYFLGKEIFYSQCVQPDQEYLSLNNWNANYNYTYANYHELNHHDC
As to conditions: protein: recombinant; tags: N-terminal GST; dsDNA, one strand shown. An outline of the steps:
as §1

The target in assay [5] is ELF4 (Homo sapiens, UniProt Q99607 1-663). The following applies: protein: recombinant; tags: N-terminal GST; dsDNA, one strand shown. An outline of the steps:
as §1

The target in assay [6] is T3, ELK4 (Homo sapiens, UniProt P28324-2 1-405).
T3 sequence: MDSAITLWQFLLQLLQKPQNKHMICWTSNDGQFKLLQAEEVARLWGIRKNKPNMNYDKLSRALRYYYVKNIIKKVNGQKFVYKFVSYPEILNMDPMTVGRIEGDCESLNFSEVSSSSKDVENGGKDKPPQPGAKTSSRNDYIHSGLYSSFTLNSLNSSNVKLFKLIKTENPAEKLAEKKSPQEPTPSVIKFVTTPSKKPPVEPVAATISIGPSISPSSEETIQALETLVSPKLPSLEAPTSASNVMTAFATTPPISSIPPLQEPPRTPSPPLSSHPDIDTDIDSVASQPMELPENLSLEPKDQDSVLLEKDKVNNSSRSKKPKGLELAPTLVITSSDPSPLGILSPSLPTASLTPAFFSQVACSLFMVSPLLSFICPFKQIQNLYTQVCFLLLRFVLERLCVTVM
The following applies: protein: recombinant; tags: N-terminal GST; dsDNA, one strand shown. The gist of the method: as §1

In assay [7] the target is T4, ETV2 (Homo sapiens, UniProt O00321 1-342).
T4 sequence: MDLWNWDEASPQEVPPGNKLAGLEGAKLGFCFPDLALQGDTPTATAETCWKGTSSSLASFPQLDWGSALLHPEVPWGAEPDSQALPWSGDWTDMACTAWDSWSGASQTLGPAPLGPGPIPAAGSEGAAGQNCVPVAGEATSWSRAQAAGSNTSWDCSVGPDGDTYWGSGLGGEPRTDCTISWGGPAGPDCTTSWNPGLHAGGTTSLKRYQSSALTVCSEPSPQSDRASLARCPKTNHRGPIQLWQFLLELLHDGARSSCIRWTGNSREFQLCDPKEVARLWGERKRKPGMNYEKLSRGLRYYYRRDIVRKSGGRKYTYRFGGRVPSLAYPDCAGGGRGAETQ
The following applies: protein: recombinant; tags: N-terminal GST; dsDNA, one strand shown. The gist of the method:
as §1

Assay [8] concerns the target T5, ELF3 (Homo sapiens, UniProt P78545 1-371).
T5 sequence: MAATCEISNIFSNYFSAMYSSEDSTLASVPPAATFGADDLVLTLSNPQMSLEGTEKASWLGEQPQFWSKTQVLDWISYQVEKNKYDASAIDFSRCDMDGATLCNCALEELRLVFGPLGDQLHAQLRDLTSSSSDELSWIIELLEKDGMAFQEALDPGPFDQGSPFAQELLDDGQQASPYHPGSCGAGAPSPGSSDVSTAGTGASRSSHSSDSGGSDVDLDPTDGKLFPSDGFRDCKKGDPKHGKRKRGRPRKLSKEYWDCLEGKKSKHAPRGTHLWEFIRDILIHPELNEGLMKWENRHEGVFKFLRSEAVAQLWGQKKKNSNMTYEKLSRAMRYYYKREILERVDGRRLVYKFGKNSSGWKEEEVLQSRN
As to conditions: protein: recombinant; tags: N-terminal GST; dsDNA, one strand shown. The gist of the method: as §1

For assay [9], the target named is CRX (Homo sapiens, UniProt O43186 1-299). As to conditions: protein: recombinant; tags: N-terminal GST; dsDNA, one strand shown. The gist of the method:
as §1

Assay [10] addresses ETV1 (Homo sapiens, UniProt P50549 1-477). The following applies: protein: recombinant; tags: N-terminal GST; dsDNA, one strand shown. An outline of the steps: as §1
In assay [11] the target is T6, ERF (Homo sapiens, UniProt P50548 1-548).
T6 sequence: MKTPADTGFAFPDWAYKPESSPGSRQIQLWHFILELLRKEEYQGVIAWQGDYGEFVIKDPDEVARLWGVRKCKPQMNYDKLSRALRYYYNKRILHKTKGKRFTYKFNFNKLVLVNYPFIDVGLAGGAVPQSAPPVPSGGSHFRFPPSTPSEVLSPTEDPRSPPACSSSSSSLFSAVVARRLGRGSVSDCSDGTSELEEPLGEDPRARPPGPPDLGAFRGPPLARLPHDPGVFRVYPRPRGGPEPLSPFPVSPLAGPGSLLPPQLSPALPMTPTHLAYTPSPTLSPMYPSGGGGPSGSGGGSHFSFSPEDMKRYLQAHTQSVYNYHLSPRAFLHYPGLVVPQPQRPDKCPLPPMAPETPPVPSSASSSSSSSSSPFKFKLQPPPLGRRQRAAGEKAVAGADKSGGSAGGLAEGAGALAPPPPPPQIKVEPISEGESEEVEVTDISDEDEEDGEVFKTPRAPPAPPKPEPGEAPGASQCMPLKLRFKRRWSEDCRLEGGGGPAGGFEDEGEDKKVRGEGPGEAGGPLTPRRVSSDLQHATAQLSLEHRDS
The following applies: protein: recombinant; tags: N-terminal GST; dsDNA, one strand shown. The gist of the method: as §1

Assay [12] has as its target T7, ETV3L (Homo sapiens, UniProt Q6ZN32 1-361).
T7 sequence: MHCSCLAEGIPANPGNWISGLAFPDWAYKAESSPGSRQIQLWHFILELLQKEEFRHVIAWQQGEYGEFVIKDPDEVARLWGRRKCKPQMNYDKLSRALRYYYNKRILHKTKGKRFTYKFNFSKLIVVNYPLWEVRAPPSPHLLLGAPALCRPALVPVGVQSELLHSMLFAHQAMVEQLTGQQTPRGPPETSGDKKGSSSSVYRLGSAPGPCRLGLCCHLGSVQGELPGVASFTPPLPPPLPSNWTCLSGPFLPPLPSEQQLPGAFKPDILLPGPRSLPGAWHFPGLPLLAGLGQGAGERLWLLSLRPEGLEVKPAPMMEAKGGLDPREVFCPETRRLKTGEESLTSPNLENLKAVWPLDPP
As to conditions: protein: recombinant; tags: N-terminal GST; dsDNA, one strand shown. The gist of the method: as §1

In assay [13] the target is T8, ETS2 (Homo sapiens, UniProt P15036 1-469).
T8 sequence: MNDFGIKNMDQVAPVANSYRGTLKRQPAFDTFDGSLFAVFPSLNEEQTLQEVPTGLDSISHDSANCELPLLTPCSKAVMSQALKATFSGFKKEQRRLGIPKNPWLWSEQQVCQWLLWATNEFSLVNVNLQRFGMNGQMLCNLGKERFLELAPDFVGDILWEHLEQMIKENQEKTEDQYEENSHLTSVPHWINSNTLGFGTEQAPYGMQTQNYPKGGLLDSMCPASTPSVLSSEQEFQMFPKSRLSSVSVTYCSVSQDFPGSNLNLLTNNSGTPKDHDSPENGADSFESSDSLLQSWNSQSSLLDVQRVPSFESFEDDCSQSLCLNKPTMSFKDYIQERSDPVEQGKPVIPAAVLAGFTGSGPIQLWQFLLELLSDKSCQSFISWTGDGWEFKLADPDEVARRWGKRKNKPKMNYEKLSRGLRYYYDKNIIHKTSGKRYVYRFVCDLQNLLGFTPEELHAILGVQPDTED
As to conditions: protein: recombinant; tags: N-terminal GST; dsDNA, one strand shown. The gist of the method:
as §1

Assay [14] addresses T9, SPDEF (Homo sapiens, UniProt O95238 1-335).
T9 sequence: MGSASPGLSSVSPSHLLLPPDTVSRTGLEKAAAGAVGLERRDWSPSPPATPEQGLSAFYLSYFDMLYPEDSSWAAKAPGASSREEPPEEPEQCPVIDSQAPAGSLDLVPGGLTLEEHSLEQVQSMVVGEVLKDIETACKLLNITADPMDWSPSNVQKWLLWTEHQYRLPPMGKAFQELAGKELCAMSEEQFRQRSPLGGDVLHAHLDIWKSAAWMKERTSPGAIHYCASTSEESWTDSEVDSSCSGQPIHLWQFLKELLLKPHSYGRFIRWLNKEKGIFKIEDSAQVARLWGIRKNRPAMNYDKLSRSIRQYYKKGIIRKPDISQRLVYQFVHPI
The following applies: protein: recombinant; tags: N-terminal GST; dsDNA, one strand shown. The gist of the method: as §1

Assay [15] deals with T10, ETV7 (Homo sapiens, UniProt Q9Y603 1-341).
T10 sequence: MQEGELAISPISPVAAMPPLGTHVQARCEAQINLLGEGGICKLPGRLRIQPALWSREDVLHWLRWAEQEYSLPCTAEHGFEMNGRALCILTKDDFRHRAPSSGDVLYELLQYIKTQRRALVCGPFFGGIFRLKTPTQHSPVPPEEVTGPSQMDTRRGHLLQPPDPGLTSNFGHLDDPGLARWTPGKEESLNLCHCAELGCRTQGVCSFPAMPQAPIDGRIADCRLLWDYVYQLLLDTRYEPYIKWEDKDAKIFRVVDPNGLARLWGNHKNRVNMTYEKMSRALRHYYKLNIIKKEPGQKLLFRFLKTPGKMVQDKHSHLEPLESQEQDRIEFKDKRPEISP
The following applies: protein: recombinant; tags: N-terminal GST; dsDNA, one strand shown. The gist of the method:
as §1

The target in assay [16] is T11, ELF5 (Homo sapiens, UniProt Q9UKW6-2 1-255).
T11 sequence: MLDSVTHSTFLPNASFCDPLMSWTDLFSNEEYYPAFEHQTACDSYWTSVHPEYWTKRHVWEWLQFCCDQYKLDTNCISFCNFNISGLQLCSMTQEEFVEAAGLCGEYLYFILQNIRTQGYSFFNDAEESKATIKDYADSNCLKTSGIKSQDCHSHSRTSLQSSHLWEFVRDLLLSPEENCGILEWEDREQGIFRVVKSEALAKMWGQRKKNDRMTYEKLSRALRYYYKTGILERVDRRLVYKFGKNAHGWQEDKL
As to conditions: protein: recombinant; tags: N-terminal GST; dsDNA, one strand shown. The gist of the method:
as §1

The target of assay [17] is T12, ETV3 (Homo sapiens, UniProt P41162-2 1-143).
T12 sequence: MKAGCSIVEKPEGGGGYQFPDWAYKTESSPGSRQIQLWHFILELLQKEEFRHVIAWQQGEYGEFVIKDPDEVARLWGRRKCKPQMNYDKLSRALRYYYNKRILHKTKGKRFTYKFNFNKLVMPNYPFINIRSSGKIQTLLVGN
The following applies: protein: recombinant; tags: N-terminal GST; dsDNA, one strand shown. An outline of the steps:
as §1

Assay [18] deals with ETV6 (Homo sapiens, UniProt P41212 1-452). As to conditions: protein: recombinant; tags: N-terminal GST; dsDNA, one strand shown. An outline of the steps:
as §1

Chain of ETV1 (P50549 whole entry): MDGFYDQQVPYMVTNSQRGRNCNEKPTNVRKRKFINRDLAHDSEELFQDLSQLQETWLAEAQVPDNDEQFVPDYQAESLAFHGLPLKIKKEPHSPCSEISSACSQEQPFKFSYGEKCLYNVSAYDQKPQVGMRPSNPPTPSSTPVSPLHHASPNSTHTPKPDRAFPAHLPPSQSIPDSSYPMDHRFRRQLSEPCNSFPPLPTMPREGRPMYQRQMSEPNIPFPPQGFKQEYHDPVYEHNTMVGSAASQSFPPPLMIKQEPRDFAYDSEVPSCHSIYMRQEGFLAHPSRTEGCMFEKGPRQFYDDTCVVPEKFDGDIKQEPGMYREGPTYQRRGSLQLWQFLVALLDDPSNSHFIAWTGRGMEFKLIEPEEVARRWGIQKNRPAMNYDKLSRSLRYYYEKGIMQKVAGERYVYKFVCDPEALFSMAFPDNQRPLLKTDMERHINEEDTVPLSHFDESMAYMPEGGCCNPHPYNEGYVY
Chain of ETV5 (P41161 whole entry): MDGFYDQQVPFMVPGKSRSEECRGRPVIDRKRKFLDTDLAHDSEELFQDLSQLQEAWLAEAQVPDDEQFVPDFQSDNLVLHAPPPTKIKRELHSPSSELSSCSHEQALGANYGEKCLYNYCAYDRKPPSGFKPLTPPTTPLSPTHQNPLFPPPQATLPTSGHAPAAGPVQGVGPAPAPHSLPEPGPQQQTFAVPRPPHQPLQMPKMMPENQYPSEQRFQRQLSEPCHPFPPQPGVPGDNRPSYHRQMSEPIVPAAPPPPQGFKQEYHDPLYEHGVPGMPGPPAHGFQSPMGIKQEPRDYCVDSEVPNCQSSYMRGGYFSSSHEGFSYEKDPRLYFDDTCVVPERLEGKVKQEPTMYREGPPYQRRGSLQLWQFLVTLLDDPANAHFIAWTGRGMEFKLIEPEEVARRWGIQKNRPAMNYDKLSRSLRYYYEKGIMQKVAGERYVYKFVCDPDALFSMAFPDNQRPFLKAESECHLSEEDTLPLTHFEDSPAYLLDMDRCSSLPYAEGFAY
Chain of CRX (O43186 whole entry): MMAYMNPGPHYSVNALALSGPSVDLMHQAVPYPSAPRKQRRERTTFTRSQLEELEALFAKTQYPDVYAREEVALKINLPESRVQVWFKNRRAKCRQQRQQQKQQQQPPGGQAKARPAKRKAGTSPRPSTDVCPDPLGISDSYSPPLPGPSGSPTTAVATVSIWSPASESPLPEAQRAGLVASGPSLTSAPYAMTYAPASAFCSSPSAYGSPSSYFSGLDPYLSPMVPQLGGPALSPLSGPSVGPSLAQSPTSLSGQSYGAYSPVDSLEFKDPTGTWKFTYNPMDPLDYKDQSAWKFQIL
Chain of ETV6 (P41212 whole entry): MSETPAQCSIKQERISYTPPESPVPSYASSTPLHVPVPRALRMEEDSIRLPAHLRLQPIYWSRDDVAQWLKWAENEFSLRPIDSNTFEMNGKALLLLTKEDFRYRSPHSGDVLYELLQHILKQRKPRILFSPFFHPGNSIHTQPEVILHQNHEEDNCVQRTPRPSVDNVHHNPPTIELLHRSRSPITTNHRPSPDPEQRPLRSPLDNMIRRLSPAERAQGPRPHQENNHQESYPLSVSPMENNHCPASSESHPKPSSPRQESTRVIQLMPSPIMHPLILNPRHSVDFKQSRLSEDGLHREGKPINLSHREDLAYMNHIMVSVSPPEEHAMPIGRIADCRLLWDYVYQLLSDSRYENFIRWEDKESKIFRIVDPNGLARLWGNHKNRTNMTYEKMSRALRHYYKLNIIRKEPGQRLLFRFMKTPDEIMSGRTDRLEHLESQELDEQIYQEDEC
Chain of ELF4 (Q99607 whole entry): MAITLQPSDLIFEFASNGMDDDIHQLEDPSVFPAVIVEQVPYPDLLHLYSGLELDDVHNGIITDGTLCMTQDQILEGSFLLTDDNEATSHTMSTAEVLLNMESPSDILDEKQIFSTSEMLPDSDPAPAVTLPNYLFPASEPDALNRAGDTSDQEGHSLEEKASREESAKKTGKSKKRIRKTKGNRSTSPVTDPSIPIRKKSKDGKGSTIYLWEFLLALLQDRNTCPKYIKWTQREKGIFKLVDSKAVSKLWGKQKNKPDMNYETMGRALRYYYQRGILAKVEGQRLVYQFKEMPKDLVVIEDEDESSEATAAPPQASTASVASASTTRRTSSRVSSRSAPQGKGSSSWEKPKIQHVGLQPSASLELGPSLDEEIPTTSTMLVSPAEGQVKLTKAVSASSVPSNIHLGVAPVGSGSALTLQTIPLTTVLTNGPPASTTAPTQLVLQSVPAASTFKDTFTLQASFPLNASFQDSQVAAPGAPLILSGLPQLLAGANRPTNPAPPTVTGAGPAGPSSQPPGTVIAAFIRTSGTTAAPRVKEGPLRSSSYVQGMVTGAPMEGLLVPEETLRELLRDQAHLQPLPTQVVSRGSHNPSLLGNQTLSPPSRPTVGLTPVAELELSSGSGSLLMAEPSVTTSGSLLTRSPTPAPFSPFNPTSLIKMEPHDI
Chain of HSF1 (Q00613 whole entry): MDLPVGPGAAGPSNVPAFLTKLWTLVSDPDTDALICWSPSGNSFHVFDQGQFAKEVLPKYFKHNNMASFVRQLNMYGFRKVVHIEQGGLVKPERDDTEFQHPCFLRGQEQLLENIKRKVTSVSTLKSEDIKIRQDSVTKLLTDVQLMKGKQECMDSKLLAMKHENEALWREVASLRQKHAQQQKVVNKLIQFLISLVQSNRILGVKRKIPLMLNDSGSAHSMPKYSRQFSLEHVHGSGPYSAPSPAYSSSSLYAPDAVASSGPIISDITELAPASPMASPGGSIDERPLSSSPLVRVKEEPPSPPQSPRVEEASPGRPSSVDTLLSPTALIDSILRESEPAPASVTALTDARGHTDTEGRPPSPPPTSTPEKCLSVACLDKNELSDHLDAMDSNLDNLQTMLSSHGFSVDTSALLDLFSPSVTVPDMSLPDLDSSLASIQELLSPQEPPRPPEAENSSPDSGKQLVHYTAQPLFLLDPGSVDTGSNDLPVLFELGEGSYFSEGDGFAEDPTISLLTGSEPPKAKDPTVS

In the case of TAACCC, the binding signal in [1] is 1.26 fold enrichment (6-mer frequency, TF over GST control); in [2] it was 1.31 fold enrichment (6-mer frequency, TF over GST control); in [3], 1.3 fold enrichment (6-mer frequency, TF over GST control); in assay [4], 1.35 fold enrichment (6-mer frequency, TF over GST control); in assay [5], 1.32 fold enrichment (6-mer frequency, TF over GST control); in [6] it was 1.2 fold enrichment (6-mer frequency, TF over GST control). For the same sequence, the binding signal in assay [7] was 1.17 fold enrichment (6-mer frequency, TF over GST control); in [8], 1.29 fold enrichment (6-mer frequency, TF over GST control); in [9], 1.77 fold enrichment (6-mer frequency, TF over GST control); in assay [10] it was 1.29 fold enrichment (6-mer frequency, TF over GST control); in [11], 1.17 fold enrichment (6-mer frequency, TF over GST control); in [12] it was 1.22 fold enrichment (6-mer frequency, TF over GST control). The binding signal is 1.26 fold enrichment (6-mer frequency, TF over GST control) in [13]; 1.32 fold enrichment (6-mer frequency, TF over GST control) in assay [14]; 1.31 fold enrichment (6-mer frequency, TF over GST control) in [15]; 1.3 fold enrichment (6-mer frequency, TF over GST control) in assay [16]; 1.26 fold enrichment (6-mer frequency, TF over GST control) in assay [17]; 1.3 fold enrichment (6-mer frequency, TF over GST control) in assay [18].
